Among all 290,000 compounds or so, about 260 (0.09%) were called active. This is one part of a sample in which actives are shown more often than they occur. Entries with a potency or affinity are not part of this list. A number with no mark means an inactive call. Cut-off read from the data, not from the text of the source: active = inhibition above about 50%; inactive = the rest.
These compounds were tested against Kappa-type opioid receptor (Homo sapiens) (UniProt P41145) (assay: KOR antagonists, beta-arrestin recruitment, cell-based, luminescence, uHTS (AID 1778)). Conditions: antagonist mode, stronger effect = higher value; at 10 µM unless noted.
Sequence of Kappa-type opioid receptor (Homo sapiens) (P41145 whole entry, looked up): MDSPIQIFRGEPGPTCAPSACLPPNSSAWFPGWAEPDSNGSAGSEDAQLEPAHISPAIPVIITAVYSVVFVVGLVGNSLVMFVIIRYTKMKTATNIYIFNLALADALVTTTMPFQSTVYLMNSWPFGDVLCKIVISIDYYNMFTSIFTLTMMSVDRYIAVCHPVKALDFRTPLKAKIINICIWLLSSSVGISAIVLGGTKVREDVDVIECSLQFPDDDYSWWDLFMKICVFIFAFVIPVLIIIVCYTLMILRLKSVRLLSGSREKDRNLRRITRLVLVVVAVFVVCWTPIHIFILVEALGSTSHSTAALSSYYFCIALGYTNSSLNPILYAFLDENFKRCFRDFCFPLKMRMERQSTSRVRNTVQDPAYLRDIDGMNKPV

Row | SMILES | inhibition
1 | C/C(=N\NC(=O)COc1ccccc1-c1ccccc1)c1ccc(O)cc1O | -14.4%
2 | O=[N+]([O-])c1ccccc1OC/C(=N\O)c1ccccc1 | 13.6%
3 | COc1ccc2nc(N3C(=O)CNC3=S)sc2c1 | 59.9%
4 | O=c1[nH]c(-c2ccccn2)nc2ccccc12 | 13.8%
5 | Cc1ccc(C)c(N=Nc2ccc(O)c3ncccc23)c1 | 60.4% (active)
6 | CC(=O)N1CCc2cc(S(=O)(=O)NC(Cc3ccccc3)C(=O)NCCN3CCCCC3C)ccc21 (configuration not stated) | 15%
7 | O=C(NCc1ccc(Cl)cc1)c1cc(=O)[nH]c2ccccc12 | -54.2%
8 | CCOc1ccc2nc(NC(=O)c3cnc(C)cn3)sc2c1 | 54.4%
9 | O=C(c1ccccn1)N1CCN(c2cccc(C(F)(F)F)c2)CC1 | -1.3%
10 | Cn1c(=O)[nH]c(=O)c2c1nc(NCCN)n2CCOc1ccccc1 | -30.9% [at 20 µM]
11 | N#Cc1ccc(C(=O)Nc2nnc(-c3cccs3)o2)cc1 | -5.8%
12 | O=C(CSc1nnc2c(Cl)cc(C(F)(F)F)cn12)N(Cc1ccccc1)Cc1ccccc1 | 1%
13 | Cc1ccc(N=Nc2ccc(O)c3ncccc23)cc1C | 60.3% (active)
14 | O=C(c1ccc(CS(=O)(=O)c2ccc(Br)cc2)o1)N1CCN(c2ccc(F)cc2)CC1 | 3.6%
15 | CCOC(=O)c1cnn(-c2nc(C)nc3sc4c(c23)CCC4)c1N | -9.9%
16 | COc1ccc(CC(=O)Nc2ccc(OC)nc2)cc1 | 35.7%
17 | COc1ccc(C(=O)Nc2ccc(S(=O)(=O)Nc3nccnc3OC)cc2)cc1 | -19%
18 | CCCc1ccc2oc(C(=O)N(C)CCn3ccnc3C)c(C)c2c1 | -19.1% [at 20 µM]
19 | Oc1ccc2ccccc2c1N=Nc1ccccc1F | 37.6%
20 | CN(NC(=O)COc1ccccc1)c1ccccc1 | 5.9%
21 | Cc1ccc(S(=O)(=O)NN)c(C)c1N1CCCC1=O | 24.2%
22 | C=CCn1c(O)c(N=NC(=S)Nc2cccc(OC)c2)c2ccccc21 | 52.2% (active)
23 | O=C(CSc1cccc2cccnc12)N/N=C/c1ccc(F)cc1 | 17.3%

Row | SMILES | inhibition
24 | C(=C\c1ccccc1)/CSc1ccccn1 | -4.7%
25 | Cc1ccccc1N(C(=O)c1snc(C(N)=O)c1N)C(C(=O)NCc1ccccc1)c1ccc(O)cc1 (configuration not stated) | -9.4%
26 | COC(=O)c1[nH]c2ccc(C)cc2c1NC(=O)CN1CCN(c2ccc(F)cc2)CC1 | -0.7%
27 | COC(=O)c1cn(NC(=O)/C=C/c2cc(OC)ccc2OC)c(=O)c2ccccc12 | -8.8%
28 | O=C(CCCCCN1C(=O)c2ccccc2C1=O)Oc1ccc2c3c(c(=O)oc2c1)CCC3 | -61.9%
29 | CCn1c(SCC(=O)Nc2nc3c(s2)CCCC3)nc2c1c(=O)n(C)c(=O)n2C | -6.8%
30 | O=C(O)c1ccc(-c2ccccc2)[nH]c1=O | 5.6%
31 | CCCCC(CC)C(=O)NCc1ccc(F)cc1 (configuration not stated) | 8%
32 | N#CC(C#N)=C1C=CC=CN1/C(=C\c1ccccc1Cl)C(=O)c1ccccc1 | 26.8%
33 | Cc1ccc(C(=O)Nc2nnc(-c3ccco3)o2)cc1C | 40.8%
34 | Oc1ccc2ccccc2c1N=Nc1nccs1 | 109% (active)
35 | O=C(O)CNc1nc(-c2ccccc2)c2cc([N+](=O)[O-])ccc2n1 | 4.1%
36 | COc1cc(/C=C/c2ccc3cccc(O)c3n2)cc(OC)c1OC | -5.8%
37 | COCCN=c1scc(-c2ccc3c(c2)NC(=O)CO3)n1/N=C(\C)c1ccc(O)cc1 | 15.8%
38 | CCOc1ccc(NC(=O)N2CC=C(n3c(=O)[nH]c4ccccc43)CC2)cc1 | 35.6%
39 | NS(=O)(=O)c1ccc(Nc2ccc([N+](=O)[O-])c3nonc23)cc1 | -10.8%
40 | N#Cc1ccc(CN2CCN(C(=O)c3ccccc3)CC2)c(Cl)c1 | -1.5%
41 | Cc1ccc(NC2=C(Cl)C(=O)c3ccccc3C2=O)cc1 | 37.4%
42 | COC(=O)CSc1nc2sc3c(c2c(=O)n1-c1ccc(OC)cc1)CCN(C)C3 | -14.3%
43 | COc1cccc(Cn2c(=O)c3[nH]cnc3n(-c3ccccc3C)c2=O)c1 | 7.3%
44 | CC1=NN(c2ccccc2)C(=O)/C1=C/N(C)C | 3.4%
45 | CCCCN(Cc1cc2cc(OC)ccc2[nH]c1=O)S(=O)(=O)c1ccc(C)cc1 | -44.3% [at 20 µM]
46 | O=C1C(=O)N(CCCn2ccnc2)C(c2ccc(Br)cc2)/C1=C(\O)c1ccc2c(c1)OCCO2 (configuration not stated) | -11.2%

Row | SMILES | inhibition
47 | CCn1c(SCC(=O)NC2CCCCC2)nnc1-c1ccco1 | -10.6%
48 | COCCN=c1scc(-c2ccccc2)n1/N=C/c1c[nH]c2ccccc12 | 38.5%
49 | CCOC(=O)N1CCN(C(=O)CNC(=O)c2ccc(Br)o2)CC1 | 3.7% [at 20 µM]
50 | C#CCOCCOCCOCCNc1nc(N2CCN(C(=O)C(Cc3ccc(O)cc3)n3cc(C(N)CC(C)C)nn3)CC2)nc(N2CCN(C(=O)C(Cc3cc4ccccc4[nH]3)n3cc(C(N)Cc4ccc(O)cc4)nn3)CC2)n1 (configuration not stated) | 12%
51 | CC(C)NC(=S)n1cc(C(=O)c2cc(Cl)cc(Cl)c2O)cn1 | -10%
52 | C/C(=N\Nc1nc(-c2ccccn2)nc2ccccc12)c1ccc(F)cc1 | 31.6%
53 | CN(CC(=O)Nc1cccnc1)S(=O)(=O)c1cc(Cl)ccc1Cl | 4.2%
54 | CCSc1nc2c(cnn2-c2ccc(C)cc2)c(=O)[nH]1 | -21.4%
55 | N#C/C(=C\c1ccco1)C(=O)Nn1cnnc1 | 1%
56 | CN1CC(=O)N(CC(=O)NCc2ccc(F)cc2)c2ccccc2C1=O | 3%
57 | CCCC(=O)OCCNc1cc(SCc2ccco2)c2nonc2c1[N+](=O)[O-] | 9.3%
58 | O=C(Nc1ccnc(-c2cccnc2)n1)c1ccc(Cl)cc1 | -18.4%
59 | O=C(Nc1nnc(SCc2ccc(F)cc2)s1)c1cnccn1 | -29.3% [at 20 µM]
60 | COc1ccc(OCCSc2nnc(C)n2-c2ccccc2)cc1 | -14.2%
61 | Fc1ccc2[nH]c3c(c2c1)CN(C(=S)NCc1ccccc1)CC3 | -9.6%
62 | O=C(O)c1ccc(N/N=C/c2cccc3nccnc23)cc1 | 14.2%
63 | O=C(C#Cc1ccccc1)c1cccc([N+](=O)[O-])c1 | -9.6%
64 | O=C(Nc1nc2ccc(S(=O)(=O)N3CCCC3)cc2s1)c1ccccn1 | -85.6%
65 | CCOC(=O)C1=C(CSc2nc(-c3ccncc3)ccc2C#N)OC(N)=C(C#N)C1c1ccc(OC)cc1 (configuration not stated) | -4.9%
66 | CC(C)CCn1nnnc1CN1CCN(c2ccc(F)cc2)CC1 | -16.4% [at 20 µM]
67 | CC(=O)Nc1ccc(S(=O)(=O)NC2(C(F)(F)F)C(=O)Nc3c2c(=O)[nH]c(=O)n3Cc2ccco2)cc1 (configuration not stated) | 16.3%
68 | C=CCn1c(O)c(N=NC(=S)Nc2cccc(C)c2)c2ccccc21 | 34%
69 | Cc1ccc(S(=O)(=O)N(Cc2cc3ccc(C)cc3[nH]c2=O)c2ccccc2)cc1 | 17.5%

Row | SMILES | inhibition
70 | COc1ccc(/C=C/c2ccc3c(Br)ccc(O)c3n2)cc1 | 0.3%
71 | COc1ccc(C(=O)/C=C/C(=O)N(CC(=O)NC2CCCCC2)CC2CCCO2)c(O)c1 (configuration not stated) | 82.5% (active)
72 | CN(C)S(=O)(=O)c1cccc(N=C2SCCN2Cc2ccccc2)c1 | -13.6%
73 | Cc1nn(C)cc1CNC(=O)C1(C)CC1(Cl)Cl (configuration not stated) | 11.1%
74 | CC1CN(C(=S)SCC(=O)c2ccc(Cl)cc2)CC(C)O1 (configuration not stated) | 21.8%
75 | Clc1cc2cccnc2c2ccccc12 | 1.4%
76 | O=C(O)/C(=C/c1ccco1)c1ccccc1 | -9.6%
77 | Cc1ccc(C(=O)Nc2nnc(-c3ccco3)o2)cc1 | 14.7%
78 | COc1cccc(C(=O)Nc2nnc(-c3cccs3)o2)c1 | -17.8%
79 | O=C(CN(C(=O)CCC(=O)Nc1nccs1)c1ccc2c(c1)OCO2)NCc1ccc(F)cc1 | -0.7%
80 | O=C(/C=C/c1cccc([N+](=O)[O-])c1)c1cccs1 | 14.1%
81 | Cn1c(C(=O)NCc2cccnc2)cc2sccc21 | 26.2%
82 | COc1ccc(OC)c2c1C(=O)c1ccccc1C2=O | -4.5%
83 | COc1ccc(OCc2nnc(SCC(=O)Nc3ccccc3C#N)o2)cc1 | -9.7%
84 | CN1/C(=C\C=C2/SC(=S)N(CC(=O)O)C2=O)C(C)(C)c2ccccc21 | 77.1% [at 20 µM] (active)
85 | Cc1cccc(Cc2cnc(N3C(=N)SC(c4ccccc4)C3=O)s2)c1 (configuration not stated) | -7.2%
86 | COc1ccc(NC(=S)NC(NC(=O)c2ccc(Cl)cc2Cl)C(Cl)(Cl)Cl)c([N+](=O)[O-])c1 (configuration not stated) | 36.4%
87 | CCN(CC)S(=O)(=O)c1ccc(C(=O)NCC(=O)N/N=C/c2ccccc2OC)cc1 | -11.7%
88 | COc1ccc(C(=O)CSc2ncn[nH]2)cc1OC | 16.2%
89 | C/C(=N\Nc1ccc(Cl)cc1)c1ccccn1 | 1.2%
90 | CCOc1ccc(CCNS(=O)(=O)c2cnc[nH]2)cc1OCC | -14.7%
91 | CCNC(=O)NC(=O)C(C)OC(=O)CCS(=O)(=O)c1ccc(C)cc1 (configuration not stated) | -30.7%
92 | CC(CCc1ccc(O)cc1)NCCC(c1ccccc1)c1ccccc1 (configuration not stated) | 42.6%

From PubChem BioAssay AID1778 (Sanford-Burnham Center for Chemical Genomics, 2009)
